The values below come from PubChem BioAssay.

Values without a mark were called inactive. For part of these data: Measured potencies and affinities stand elsewhere. Activity calls are given as the source filed them. Unless noted, the rule behind the calls is not given here.

One may read the inhibition as the drop in the measured response relative to a control, in per cent.

Experiment [1] in a line: antimalarial activity against Dd2 strain (AID 2302;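 active = growth inhibition above 50% at the single 2 µM test dose, taken to imply half-maximal potency below 2 µM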;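 note: 0% = DMSO untreated growth and 100% = chloroquine plus artemisinin killed control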). The following applies: P. falciparum Dd2 in RBCs, LDH growth readout, 72 h; at 2 µM; stronger effect = higher value.
A short description of experiment [2]: HepG2 cytotoxicity, primary screen, cytotoxicity control for P. falciparum antimalarial project, cell-based, ATP luminescence (AID 2303;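 active = inhibition above 50%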;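 note: 0% = DMSO wells and 100% = digitonin-killed cells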). The following applies: HepG2 viability, 24-48 h, at 10 µM, stronger effect = higher value.
The target of experiment [3] is L-lactate dehydrogenase (Plasmodium falciparum (isolate CDC / Honduras)) (UniProt Q27743). The experiment in a line: PfLDH activity inhibition – cell lysate, 3D7 strain, counter-screen for P. falciparum growth inhibition project (AID 2304).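 Note: 0% = vehicle and 100% = reference inhibitor.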 The following applies: P. falciparum 3D7 crude extract, LDH APAD/NBT absorbance; at 2 µM; stronger effect = higher value. In general terms: A counterscreen serves to expose hits that act by an unwanted route or on another target.

Experiment [4] can be described thus: inhibition of 3D7 malaria parasite growth – strain 3D7 (AID 2306).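 Note: 0% = DMSO wells and 100% = chloroquine plus artemisinin control wells.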 The following applies: P. falciparum 3D7 erythrocytic growth, LDH absorbance, 72 h; at 2 µM; stronger effect = higher value.
The target of experiment [5] is Calcium-dependent protein kinase 1 (Plasmodium falciparum (isolate 3D7)) (UniProt P62344). Kind of experiment: PfCDPK1 kinase inhibitors, biochemical, TCAMS library (AID 1159585; cut-off not given, nearly all actives have IC50 up to about 0.98 µM;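 note: inhibitors leave more ATP so luminescence rises with inhibition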). To be noted: recombinant PfCDPK1, Kinase-Glo ATP depletion luminescence.
The target in experiment [6] is Plasmodium falciparum protein kinase 6 (PK6, PF3D7_1337100) (UniProt Q8IDW1). Kind of experiment: PfPK6 kinase inhibitors, biochemical, TCAMS library (AID 1159586). The following applies: recombinant PfPK6, Kinase-Glo ATP depletion luminescence. On the technique in general: Kinase-Glo reads ATP consumption through a luciferase reaction.
The target of experiment [7] is Protein kinase 7 (PK7), Plasmodium falciparum 3D7 (PF3D7_0213400) (UniProt Q7YTF7). Kind of experiment: inhibition of Plasmodium PK7 catalytic activity – biochemical, TCAMS antimalarial set, Kinase-Glo luminescence (AID 1159587). To be noted: recombinant PfPK7, Kinase-Glo ATP depletion luminescence.
For experiment [8], the target named is Calcium-dependent protein kinase 4 (Plasmodium falciparum (isolate 3D7)) (UniProt Q8IBS5). The experiment in a line: PfCDPK4 kinase inhibitors, biochemical, TCAMS library (AID 1159588; cut-off not given, nearly all actives have IC50 up to about 0.91 µM). To be noted: recombinant PfCDPK4, Kinase-Glo ATP depletion luminescence.
Calcium-dependent protein kinase 4 (Plasmodium falciparum (isolate 3D7)), sequence (Q8IBS5 whole entry, looked up): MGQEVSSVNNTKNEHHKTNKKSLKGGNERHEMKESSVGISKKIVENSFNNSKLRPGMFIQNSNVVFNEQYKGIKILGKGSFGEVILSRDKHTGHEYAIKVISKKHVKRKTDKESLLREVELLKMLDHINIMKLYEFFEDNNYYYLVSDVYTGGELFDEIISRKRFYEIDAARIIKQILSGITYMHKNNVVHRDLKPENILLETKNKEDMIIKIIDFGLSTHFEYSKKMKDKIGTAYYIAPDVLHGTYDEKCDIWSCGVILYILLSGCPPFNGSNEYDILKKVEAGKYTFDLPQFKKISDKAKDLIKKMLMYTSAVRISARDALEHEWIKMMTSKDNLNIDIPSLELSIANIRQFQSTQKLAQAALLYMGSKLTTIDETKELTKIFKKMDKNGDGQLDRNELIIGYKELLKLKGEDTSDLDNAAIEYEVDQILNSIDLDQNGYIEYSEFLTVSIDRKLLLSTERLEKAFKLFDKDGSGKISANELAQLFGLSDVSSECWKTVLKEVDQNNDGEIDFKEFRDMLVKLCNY

Calcium-dependent protein kinase 1 (Plasmodium falciparum (isolate 3D7)), sequence (P62344 whole entry, looked up): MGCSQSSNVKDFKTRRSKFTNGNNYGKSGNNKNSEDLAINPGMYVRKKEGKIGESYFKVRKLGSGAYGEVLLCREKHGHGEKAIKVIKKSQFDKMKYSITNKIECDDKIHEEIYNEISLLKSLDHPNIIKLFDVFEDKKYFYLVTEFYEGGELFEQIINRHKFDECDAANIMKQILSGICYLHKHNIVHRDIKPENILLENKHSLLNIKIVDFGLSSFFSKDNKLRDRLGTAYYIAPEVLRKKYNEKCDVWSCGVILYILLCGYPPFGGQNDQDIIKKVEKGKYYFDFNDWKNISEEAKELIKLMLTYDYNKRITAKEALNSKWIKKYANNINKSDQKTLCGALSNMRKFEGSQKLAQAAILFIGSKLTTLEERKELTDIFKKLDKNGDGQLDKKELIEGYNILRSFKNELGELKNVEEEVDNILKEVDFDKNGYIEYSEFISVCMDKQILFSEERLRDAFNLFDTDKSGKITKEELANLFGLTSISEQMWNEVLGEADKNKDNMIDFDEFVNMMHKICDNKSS
L-lactate dehydrogenase (Plasmodium falciparum (isolate CDC / Honduras)), sequence (Q27743 whole entry, looked up): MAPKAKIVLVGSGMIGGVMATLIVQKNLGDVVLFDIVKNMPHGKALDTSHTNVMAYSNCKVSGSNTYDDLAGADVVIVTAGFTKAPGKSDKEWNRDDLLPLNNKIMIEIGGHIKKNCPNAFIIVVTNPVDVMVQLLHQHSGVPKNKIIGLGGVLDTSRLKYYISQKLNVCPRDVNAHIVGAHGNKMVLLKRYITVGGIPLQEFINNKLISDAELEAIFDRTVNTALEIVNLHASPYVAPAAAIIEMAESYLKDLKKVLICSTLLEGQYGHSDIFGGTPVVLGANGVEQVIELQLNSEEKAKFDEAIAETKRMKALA
Protein kinase 7 (PK7), Plasmodium falciparum 3D7 (PF3D7_0213400), sequence (Q7YTF7 1-343): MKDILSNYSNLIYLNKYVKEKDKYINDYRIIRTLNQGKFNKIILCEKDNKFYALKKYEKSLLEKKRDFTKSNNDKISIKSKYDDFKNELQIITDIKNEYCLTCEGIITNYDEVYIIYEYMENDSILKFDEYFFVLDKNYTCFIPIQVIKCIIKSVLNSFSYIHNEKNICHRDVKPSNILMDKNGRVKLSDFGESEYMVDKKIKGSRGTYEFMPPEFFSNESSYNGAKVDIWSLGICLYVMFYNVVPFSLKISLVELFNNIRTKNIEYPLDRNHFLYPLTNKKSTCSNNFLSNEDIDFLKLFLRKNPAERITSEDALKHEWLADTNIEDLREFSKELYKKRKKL
Plasmodium falciparum protein kinase 6 (PK6, PF3D7_1337100), sequence (Q8IDW1 1-305): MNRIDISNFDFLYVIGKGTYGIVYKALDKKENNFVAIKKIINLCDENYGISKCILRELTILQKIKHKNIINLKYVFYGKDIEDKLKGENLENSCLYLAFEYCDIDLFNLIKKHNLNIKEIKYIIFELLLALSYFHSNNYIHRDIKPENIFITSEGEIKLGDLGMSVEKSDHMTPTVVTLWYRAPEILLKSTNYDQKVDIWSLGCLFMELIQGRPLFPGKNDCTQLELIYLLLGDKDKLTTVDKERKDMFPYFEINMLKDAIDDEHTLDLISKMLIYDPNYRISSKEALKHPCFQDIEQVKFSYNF

`Fc1cc(Cl)ccc1Nc1ccnc2cc(-c3ccc(CN4CCCCC4)o3)ccc12`: the values for the growth inhibition in experiment [1] and in experiment [4] were 99% (active) and 100% (active), respectively. For the same compound, the inhibition was 16% in experiment [2] and -1% in experiment [3]. Moreover, the outcome in experiment [5], in experiment [6], in experiment [7] and in experiment [8] was inactive.

On to `Cc1ccc2nc(-c3ccccc3Nc3ccnc4cc(-c5nccs5)ccc34)[nH]c2c1`, for which the growth inhibition in experiment [1] is 100% (active); in experiment [4], 101% (active). Moreover, the inhibition was 40% in experiment [2] and -5% in experiment [3]. For the same compound, the outcome in experiment [5], in experiment [6], in experiment [7] and in experiment [8] was inactive.

Take `CN1CCC[C@H]1COc1ccc(CN2CC[C@H](NC(=O)c3ccc(Cl)c(Cl)c3)C2)c2ccccc12`: the growth inhibition in experiment [1] was 98% (active); in experiment [4] it was 101% (active). The inhibition in experiment [2] is 47%; in experiment [3], -3%. Also, the result in experiment [5], in experiment [6], in experiment [7] and in experiment [8] was inactive.

With `NC1CCN(Cc2ccc(-c3ccc(-c4nc5ccc(F)cc5[nH]4)s3)cc2)C1` (centres undefined), the growth inhibition in experiment [1] was 98% (active); in experiment [4], 100% (active). The figures for the inhibition in experiment [2] and in experiment [3] were 32% and 3%, respectively. For the same compound, the outcome in experiment [5], in experiment [6], in experiment [7] and in experiment [8] was inactive.

For the compound `COc1ccc(S(=O)(=O)N2CCCC(C)C2)cc1N1CCN(C(=O)c2ccc([N+](=O)[O-])o2)CC1` (centres undefined), the growth inhibition was 4% in experiment [1] and 94% (active) in experiment [4]. For the same compound, the inhibition in experiment [2] is -3%; in experiment [3] it was -2%. The outcome in experiment [5], in experiment [6], in experiment [7] and in experiment [8] was inactive.

Turning to `NC(=O)C1CCN(Cc2ccc(-c3ccc(-c4nc5ccc(C(F)(F)F)cc5[nH]4)s3)cc2)CC1`, the growth inhibition is 91% (active) in experiment [1] and 99% (active) in experiment [4]. The inhibition in experiment [2] was 22%; in experiment [3] it was -5%. In addition, the outcome in experiment [5], in experiment [6], in experiment [7] and in experiment [8] was inactive.

Take `CC(=O)Nc1ncc(C(=O)Nc2cccc(-c3ccc(-c4nc5ccc(C(F)(F)F)cc5[nH]4)cc3)c2)s1`: the growth inhibition in experiment [1] was 94% (active); in experiment [4], 101% (active). For the same compound, the inhibition in experiment [2] is 83% (active); in experiment [3] it was -4%. For the same compound, the outcome in experiment [5], in experiment [6], in experiment [7] and in experiment [8] was inactive.

Take `COc1ccc(S(=O)(=O)N2CCC3(CC2)OCC(=O)NC3c2ccc(Cl)c(Cl)c2)cc1` (centres undefined): the growth inhibition is 44% in experiment [1] and 91% (active) in experiment [4]. For the same compound, the inhibition is -4% in experiment [2] and -2% in experiment [3]. Moreover, the outcome in experiment [5], in experiment [6], in experiment [7] and in experiment [8] was inactive.

`O=C1OC2(CCN(Cc3cccc(-c4ncc[nH]4)c3)CC2)CN1CCNCc1ccccc1`: the growth inhibition is -1% in experiment [1] and 94% (active) in experiment [4]. Further, the inhibition was -8% in experiment [2] and -1% in experiment [3]. For the same compound, the result in experiment [5], in experiment [6], in experiment [7] and in experiment [8] was inactive.

Turning to `OC(CNCc1cccc(Oc2ccc(Cl)cc2)c1)c1cc(C(F)(F)F)cc(C(F)(F)F)c1` (centres undefined), the results for the growth inhibition in experiment [1] and in experiment [4] were 101% (active) and 99% (active), respectively. Besides, the inhibition was -4% in experiment [2] and 8% in experiment [3]. Moreover, the outcome in experiment [5], in experiment [6], in experiment [7] and in experiment [8] was inactive.

For the compound `Nc1cc(-c2cccc(Cl)c2)nn1-c1ccnc2cc(Cl)ccc12`, the growth inhibition in experiment [1] is 33%; in experiment [4], 99% (active). Also, the inhibition in experiment [2] was -3%; in experiment [3], -2%. Also, the outcome in experiment [5], in experiment [6], in experiment [7] and in experiment [8] was inactive.

For `Oc1ccc2[nH]c(-c3ccc(F)cc3F)nc2c1CN1CCC(O)(c2ccccc2)CC1`, the results for the growth inhibition in experiment [1] and in experiment [4] were 70% (active) and 96% (active), respectively. Besides, the inhibition in experiment [2] is 16%; in experiment [3] it was -2%. Besides, the result in experiment [5], in experiment [6], in experiment [7] and in experiment [8] was inactive.

Turning to `COCCCN=C(N)c1ccc(NC(=O)c2ccc(C(=O)Nc3ccc(C(N)=NCCCOC)cc3)cc2)cc1`, the growth inhibition was 99% (active) in experiment [1] and 100% (active) in experiment [4]. The inhibition in experiment [2] was 33%; in experiment [3], -2%. Further, the result in experiment [5], in experiment [6], in experiment [7] and in experiment [8] was inactive.

With `CCC[C@@H]([C@@H](CC(C)C)C(=O)N[C@H](C(=O)Nc1nccs1)C(C)(C)SCCNC(=O)OCC)N(O)C=O`, the growth inhibition in experiment [1] was 97% (active); in experiment [4] it was 95% (active). The inhibition is -8% in experiment [2] and -7% in experiment [3]. Also, the result in experiment [5], in experiment [6], in experiment [7] and in experiment [8] was inactive.

Turning to `CCSc1nc2sc3c(c2c(=O)n1-c1ccccc1)CCN(C)C3`, the growth inhibition in experiment [1] was 71% (active); in experiment [4], 83% (active). The inhibition in experiment [2] is 16%; in experiment [3], -3%. Further, the outcome in experiment [5], in experiment [6], in experiment [7] and in experiment [8] was inactive.

As for `O=c1cc(NC[C@H]2CCC[C@@H]2NC2CCCc3c2[nH]c2ccccc32)[nH]c2ccccc12` (some centres undefined), the growth inhibition was 25% in experiment [1] and 101% (active) in experiment [4]. The inhibition was 6% in experiment [2] and -6% in experiment [3]. The result in experiment [5], in experiment [6], in experiment [7] and in experiment [8] was inactive.

For `COc1ccc(CC2(c3ccc(F)cc3)N=C(N)N(CCCc3ccc(F)c(F)c3)C2=O)cc1` (centres undefined), the growth inhibition in experiment [1] and in experiment [4] was 98% (active) in each case. Moreover, the figures for the inhibition in experiment [2] and in experiment [3] were 42% and 5%, respectively. Moreover, the outcome in experiment [5], in experiment [6], in experiment [7] and in experiment [8] was inactive.

`Cc1ccccc1C1CCN(C2CCC(NC(=O)/C=C/c3ccc(F)cc3)CC2)CC1` (centres undefined): the growth inhibition is 30% in experiment [1] and 87% (active) in experiment [4]. For the same compound, the inhibition in experiment [2] is 61% (active); in experiment [3], -2%. In addition, the outcome in experiment [5], in experiment [6], in experiment [7] and in experiment [8] was inactive.
